# In PubChem BioAssay:
# Active and inactive are the calls of the source.
# Assays:
# [1] = small molecules captured by biotinylated probe aFSTL3 – biochemical, small-molecule microarray, fluorescence 635/667, stem cell growth factor project, primary screen (AID 1064); conditions: higher = more signal;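 further: measures binding of the biotinylated anti-FSTL3 antibody to printed compounds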
# [2] = binders from COS7 lysate, DM2A8 probe, primary screen, torsin A project, cell lysate, small-molecule microarray, fluorescence 635/667 (AID 1065); conditions: higher = more signal, COS7 lysate expressing mutant human TOR1A
# [3] = small molecules captured by biotinylated probe aFGF2 – biochemical, small-molecule microarray, fluorescence 635/667, stem cell growth factor project, primary screen (AID 1067); conditions: higher = more signal;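 further: measures binding of biotinylated aFGF2 protein to printed compounds on slides; z-score merges feature fluorescence and signal-to-noise across triplicate slides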
# [4] = small molecules captured by biotinylated probe aFGF10 – biochemical, small-molecule microarray, fluorescence 635/667, stem cell growth factor project, primary screen (AID 1071); conditions: higher = more signal;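 further: score merges 667 nm spot intensity and signal to noise from triplicate slides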
# [5] = biological target: Neurogenic locus notch homolog protein 2 (Homo sapiens) (UniProt Q04721); assay: small molecules binding Notch2 protein – biochemical, small-molecule microarray, 635 nm fluorescence, stem cell growth factors, primary screen (AID 1073); conditions: higher = more signal
# [6] = biological target: Pro-neuregulin-1, membrane-bound isoform (Homo sapiens) (UniProt Q02297); assay: small molecules binding neuregulin-1 protein – biochemical, small-molecule microarray, fluorescence 635/667, psychiatric disease protein project, primary screen (AID 1075); conditions: NRG1 binding, 635 nm fluorescence, higher = more signal;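 further: score combines 667 nm spot fluorescence with signal to noise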
# Chain of Pro-neuregulin-1, membrane-bound isoform (Homo sapiens) (Q02297 whole entry, looked up, the tested form may be a part, canonical isoform): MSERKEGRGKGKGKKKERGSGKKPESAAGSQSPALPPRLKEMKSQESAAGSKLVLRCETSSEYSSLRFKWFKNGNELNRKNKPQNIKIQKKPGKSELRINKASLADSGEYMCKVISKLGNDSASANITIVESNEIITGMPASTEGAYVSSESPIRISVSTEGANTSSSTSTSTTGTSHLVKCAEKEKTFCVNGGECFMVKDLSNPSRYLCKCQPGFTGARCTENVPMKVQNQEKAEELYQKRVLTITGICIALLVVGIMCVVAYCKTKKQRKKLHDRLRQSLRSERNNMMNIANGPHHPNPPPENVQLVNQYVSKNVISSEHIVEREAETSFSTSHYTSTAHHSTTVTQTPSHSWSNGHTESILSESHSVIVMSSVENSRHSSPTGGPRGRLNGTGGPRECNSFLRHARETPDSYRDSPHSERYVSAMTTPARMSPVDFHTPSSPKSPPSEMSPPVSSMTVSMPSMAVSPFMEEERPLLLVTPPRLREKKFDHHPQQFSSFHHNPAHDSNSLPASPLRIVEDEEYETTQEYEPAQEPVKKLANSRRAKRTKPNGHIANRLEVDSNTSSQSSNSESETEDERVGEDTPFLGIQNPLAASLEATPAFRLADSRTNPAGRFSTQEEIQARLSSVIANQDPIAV
# [7] = tested on: Neuregulin-1 EGF-like domain; assay: small molecules binding NRG1 EGF domain – biochemical, small-molecule microarray, 635 nm fluorescence, primary screen (AID 1081); conditions: higher = more signal;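 further: binding of the protein to compounds printed on small-molecule microarray slides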
# [8] = FRG1 expression reporter modulators in myotubes – cell-based, C2C12 myotubes, firefly/Renilla luciferase, luminescence, FRG1 inhibition for FSHD, primary screen (AID 1084); conditions: FRG1 promoter luciferase, higher = more signal, called active from +8 up or from −8 down
# [9] = small molecules captured by biotinylated probe aFST – biochemical, small-molecule microarray, fluorescence 635/667, stem cell growth factor project, primary screen (AID 1086); conditions: higher = more signal;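 further: score merges 667 nm fluorescence with signal-to-noise of each printed compound spot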
# [10] = binders of probe aHhip on microarray, primary screen, stem cell growth factor project, biochemical, small-molecule microarray, fluorescence 635/667 (AID 1087); conditions: higher = more signal;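 further: score merges spot fluorescence at 667nm with spot signal to noise ratio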
# [11] = tested on: PRMT1 (protein arginine N-methyltransferase 1); assay: small molecules binding arginine methyltransferase PRMT1 – biochemical, small-molecule microarray, 635 nm fluorescence, primary screen (AID 1088); conditions: higher = more signal;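 further: binding of Prmt1 protein to compounds spotted on small-molecule microarray slides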
# [12] = growth effects on S. cerevisiae YJM789 – YJM789 clinical isolate, OD600, 24 h, basal, primary screen (AID 1089); conditions: higher = more signal, called active from +8 up or from −8 down;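 further: growth of clinical yeast isolate S. cerevisiae YJM 789 seeded 1000 cells per well; test concentration not given here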
# [13] = S. pombe growth modifiers, basal conditions – strain 972, OD600, 24 h, no modulator, primary screen (AID 1090);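 further: basal condition with compound alone and no growth modifier present; test concentration not given here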; conditions: S. pombe 972 growth, higher = more signal, called active from +8 up or from −8 down
# [14] = budding yeast growth modifiers under rapamycin – strain BY4716, OD600, 96 h, primary screen (AID 1091); further: test concentration not given here; conditions: S. cerevisiae BY4716 + rapamycin, higher = more signal, called active from +8 up or from −8 down
# [15] = biological target: Torsin-1A-interacting protein 2 (Homo sapiens) (UniProt Q8NFQ8); assay: small molecules binding lysate-expressed LULL1 – cell lysate, human LULL1 lysate, 635/667 nm fluorescence, primary screen (AID 1092); conditions: small-molecule microarray, hLULL1 lysate binding, 635 nm fluorescence; higher = more signal;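 further: probe is lysate of COS7 cells overexpressing human LULL1; score merges per-feature 667 nm fluorescence with signal-to-noise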
# Chain of Torsin-1A-interacting protein 2 (Homo sapiens) (Q8NFQ8 whole entry, looked up): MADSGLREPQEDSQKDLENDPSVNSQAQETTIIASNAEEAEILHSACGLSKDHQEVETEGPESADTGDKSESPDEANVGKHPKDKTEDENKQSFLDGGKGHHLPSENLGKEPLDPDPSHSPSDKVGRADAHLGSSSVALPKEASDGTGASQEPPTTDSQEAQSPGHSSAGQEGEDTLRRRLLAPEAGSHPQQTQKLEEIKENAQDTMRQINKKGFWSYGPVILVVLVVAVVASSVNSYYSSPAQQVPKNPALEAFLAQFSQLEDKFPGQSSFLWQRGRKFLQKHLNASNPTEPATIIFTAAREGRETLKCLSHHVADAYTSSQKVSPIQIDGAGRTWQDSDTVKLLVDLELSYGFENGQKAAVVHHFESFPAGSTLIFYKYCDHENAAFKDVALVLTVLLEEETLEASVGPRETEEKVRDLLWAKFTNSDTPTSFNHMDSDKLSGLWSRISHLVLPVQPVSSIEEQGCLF
# [16] = optical density change of DRC41 E. coli – strain DRC41, OD650, 24 h, E. coli filamentation project, primary screen (AID 1093);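 further: MC1000 strain lacking acrAB efflux and sulA so SOS filamentation is blocked; test concentration not given here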; conditions: E. coli DRC41 growth, higher = more signal, called active from +8 up or from −8 down
# [17] = probe aLefty2 binding to arrayed compounds – biochemical, biotinylated probe, 635/667 nm fluorescence, primary screen (AID 1094); conditions: small-molecule microarray, higher = more signal;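 further: score merges spot fluorescence near 667 nm with spot signal-to-noise ratio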
# [18] = tested on: Noggin (protein binding on small-molecule microarray); assay: small molecules binding Noggin protein – biochemical, 635/667 nm fluorescence, primary screen (AID 1095); conditions: 635 nm fluorescence, higher = more signal;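 further: score merges 667 nm feature fluorescence with signal to noise over triplicate slides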
# [19] = biological target: Neurogenic locus notch homolog protein 3 (Homo sapiens) (UniProt Q9UM47); assay: small molecules binding NOTCH3 protein – biochemical, 635/667 nm fluorescence, primary screen (AID 1096); conditions: small-molecule microarray, 635 nm fluorescence, higher = more signal
# Chain of Neurogenic locus notch homolog protein 3 (Homo sapiens) (Q9UM47 whole entry, looked up): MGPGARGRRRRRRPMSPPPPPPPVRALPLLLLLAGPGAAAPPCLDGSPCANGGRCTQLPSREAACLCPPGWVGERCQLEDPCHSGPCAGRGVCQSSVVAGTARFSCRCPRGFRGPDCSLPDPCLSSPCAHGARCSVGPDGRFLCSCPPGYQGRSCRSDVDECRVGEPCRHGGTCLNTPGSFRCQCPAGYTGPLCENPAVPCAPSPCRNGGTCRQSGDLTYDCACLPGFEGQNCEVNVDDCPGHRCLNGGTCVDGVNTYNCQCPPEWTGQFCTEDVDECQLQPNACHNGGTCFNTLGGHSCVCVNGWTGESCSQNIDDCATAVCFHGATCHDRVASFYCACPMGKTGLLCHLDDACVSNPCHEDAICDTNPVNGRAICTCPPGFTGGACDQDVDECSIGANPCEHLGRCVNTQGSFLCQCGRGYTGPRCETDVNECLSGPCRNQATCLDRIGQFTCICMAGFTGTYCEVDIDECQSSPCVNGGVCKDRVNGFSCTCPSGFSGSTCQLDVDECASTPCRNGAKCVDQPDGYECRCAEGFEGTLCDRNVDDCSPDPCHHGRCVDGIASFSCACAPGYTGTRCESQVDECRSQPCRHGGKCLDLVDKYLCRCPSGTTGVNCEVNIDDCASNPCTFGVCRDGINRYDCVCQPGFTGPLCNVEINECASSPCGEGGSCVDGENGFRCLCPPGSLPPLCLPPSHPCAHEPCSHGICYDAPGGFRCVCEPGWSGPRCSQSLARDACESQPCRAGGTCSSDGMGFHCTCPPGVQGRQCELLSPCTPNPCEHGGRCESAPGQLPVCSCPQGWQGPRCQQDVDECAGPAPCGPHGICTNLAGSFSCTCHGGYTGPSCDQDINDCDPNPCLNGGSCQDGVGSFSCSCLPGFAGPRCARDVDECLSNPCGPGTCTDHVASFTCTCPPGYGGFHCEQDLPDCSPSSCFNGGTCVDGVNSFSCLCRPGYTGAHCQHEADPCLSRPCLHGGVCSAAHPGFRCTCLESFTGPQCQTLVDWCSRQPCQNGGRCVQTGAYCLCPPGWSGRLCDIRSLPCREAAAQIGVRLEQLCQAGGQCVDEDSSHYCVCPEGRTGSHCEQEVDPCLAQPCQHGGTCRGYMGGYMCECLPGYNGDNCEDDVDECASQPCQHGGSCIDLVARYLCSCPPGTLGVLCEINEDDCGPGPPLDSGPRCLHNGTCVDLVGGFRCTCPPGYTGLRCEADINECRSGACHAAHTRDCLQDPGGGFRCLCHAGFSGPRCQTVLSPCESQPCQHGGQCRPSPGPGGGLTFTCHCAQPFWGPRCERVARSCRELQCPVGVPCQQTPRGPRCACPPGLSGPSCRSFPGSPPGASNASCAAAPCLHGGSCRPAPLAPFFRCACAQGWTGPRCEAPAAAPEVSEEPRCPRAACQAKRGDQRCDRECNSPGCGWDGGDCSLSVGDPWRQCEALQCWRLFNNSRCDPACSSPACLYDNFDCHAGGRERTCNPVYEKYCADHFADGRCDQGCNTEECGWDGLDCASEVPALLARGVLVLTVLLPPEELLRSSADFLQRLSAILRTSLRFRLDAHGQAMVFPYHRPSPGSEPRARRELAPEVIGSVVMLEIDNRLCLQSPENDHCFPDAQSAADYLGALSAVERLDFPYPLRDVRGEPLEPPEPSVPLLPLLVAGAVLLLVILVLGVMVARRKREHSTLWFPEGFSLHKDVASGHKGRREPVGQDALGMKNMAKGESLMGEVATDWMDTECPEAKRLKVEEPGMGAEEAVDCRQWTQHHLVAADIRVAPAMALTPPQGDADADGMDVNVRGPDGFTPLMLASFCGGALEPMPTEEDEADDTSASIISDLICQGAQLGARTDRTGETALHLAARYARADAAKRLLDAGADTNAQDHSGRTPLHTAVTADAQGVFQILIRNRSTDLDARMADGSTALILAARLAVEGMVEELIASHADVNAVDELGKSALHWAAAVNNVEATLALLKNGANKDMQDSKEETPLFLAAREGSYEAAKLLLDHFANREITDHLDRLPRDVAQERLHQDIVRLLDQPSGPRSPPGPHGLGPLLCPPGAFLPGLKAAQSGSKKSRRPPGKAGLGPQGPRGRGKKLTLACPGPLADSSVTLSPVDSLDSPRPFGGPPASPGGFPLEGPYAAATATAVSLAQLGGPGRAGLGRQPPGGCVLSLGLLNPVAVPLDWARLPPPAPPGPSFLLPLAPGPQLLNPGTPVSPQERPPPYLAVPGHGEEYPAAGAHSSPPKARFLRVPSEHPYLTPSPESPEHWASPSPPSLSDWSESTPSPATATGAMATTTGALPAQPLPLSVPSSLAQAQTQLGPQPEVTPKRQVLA
# [20] = probe aEGFR binding to arrayed compounds – biochemical, biotinylated probe, 635/667 nm fluorescence, primary screen (AID 1097); conditions: small-molecule microarray, higher = more signal;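 further: probe is a biotinylated anti-EGFR antibody binding compounds printed on slides; score combines fluorescence near 667 nm and signal to noise of each spot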
SMILES,composite z-score [1],composite z-score [2],composite z-score [3],composite z-score [4],composite z-score [5],composite z-score [6],composite z-score [7],z-score [8],composite z-score [9],composite z-score [10],composite z-score [11],z-score [12],z-score [13],z-score [14],composite z-score [15],z-score [16],composite z-score [17],composite z-score [18],composite z-score [19],composite z-score [20]
C=CC1c2cc(O)c(OC)cc2CCN1Cc1sc2ccccc2c1Cl (stereo not given),1.12,0.396,-0.0316,0.436,1.2,1.9,1.23,-0.732 (inactive),0.853,-0.0237,0.756,-1.62 (inactive),-19.2 (active),-0.399 (inactive),2.49,-0.368 (inactive),0.233,0.123,0.968,0.0673
COc1ccc(C(O)C2C=CC3C(=O)N(C)C(=O)C3N2N2CCCCC2)cc1 (stereo not given),-0.162,1.42,0.213,1,1.65,1.61,1.38,1.51 (inactive),0.201,-0.283,0.973,-0.186 (inactive),-0.275 (inactive),-0.0667 (inactive),2.83,-0.454 (inactive),0.311,0.158,0.871,0.0961
CC(=O)n1cc(C(O)C2C=CC3C(=O)N(Cc4ccccc4)C(=O)C3N2n2cnnc2)c2ccccc21 (stereo not given),-0.317,0.47,-0.0218,-0.0821,0.145,-0.0307,0.351,0.186 (inactive),0.426,-0.268,0.77,-0.423 (inactive),0.552 (inactive),0.192 (inactive),1.23,-0.901 (inactive),-0.0858,-0.415,0.193,0.728
COc1ccc([Si](C)(C)[C@H]2[C@H](CCn3cc([C@H](O)c4ccccc4)nn3)O[C@@]3(C(=O)N(Cc4cccc(N5C(=O)c6cccc7cccc5c67)c4)c4ccccc43)[C@@H]2C)cc1,0.582,-0.17,-0.158,-1.11,-1.65,0.84,0.251,-0.704 (inactive),-0.295,-0.0994,0.492,-0.844 (inactive),0.723 (inactive),0.635 (inactive),1.28,-0.666 (inactive),-0.134,-1.17,-0.871,-0.21
O=c1cccc(-c2cccc(Cl)c2)o1,-0.118,-0.341,-0.0937,0.299,-0.0173,-0.0364,0.409,2.02 (inactive),0.433,-0.223,0.0485,-3.86 (inactive),-4.41 (inactive),5.45 (inactive),0.0149,0.658 (inactive),-0.0927,-0.162,0.136,-0.0304
C=CCN1C(=O)[C@@]2(CCC(=O)OC(C)(C)C)N=C(c3ccc(OCCCO)cc3)O[C@H]2c2ccccc21,0.324,0.198,0.0698,0.0883,0.724,0.82,1.21,-2.47 (inactive),0.278,-0.195,1.47,-1.89 (inactive),-5.84 (inactive),1.44 (inactive),2.71,0.784 (inactive),0.107,1.24,1.09,-0.146
C[C@]12C(=O)N(CCCCCCO)[C@@H]3C(=O)N(c4ccc(Cl)cc4)CC=CC31O[C@@H]1/C=C\CCCOC(=O)C12 (stereo not given in full),0.299,-0.268,-0.121,-0.387,-1.02,0.0955,1.2,-0.621 (inactive),-0.21,-0.132,0.807,-2.23 (inactive),-1.63 (inactive),-0.695 (inactive),3.27,1.19 (inactive),-0.0665,-0.463,-0.353,-0.194
COCCOC(=O)N1C(=O)[C@@]2(c3ccccc31)[C@H](C(=O)N1CCN(c3ncccn3)CC1)[C@H]1C(=O)O[C@H](c3ccccc3)[C@H](c3ccccc3)N1[C@@H]2c1ccc(OCCO)cc1,0.213,0.295,0.0043,1.13,1.29,1.2,1.28,0.795 (inactive),0.593,0.388,1.56,2.53 (inactive),1.1 (inactive),5.84 (inactive),2.56,1.75 (inactive),0.309,0.57,0.817,0.325
CCOC(=O)C[C@H]1[C@H](OC(=O)Cc2ccc3c(c2)OCO3)[C@@H](NC(=O)C2CCCCC2)c2cc(OCCCO)ccc2N1C(=O)c1ccc2ccccc2n1,0.695,0.246,-0.003,0.234,0.904,0.196,0.519,-2.88 (inactive),0.857,-0.335,0.688,0.327 (inactive),-1.46 (inactive),-0.591 (inactive),1.34,0.848 (inactive),-0.0798,1.98,1.09,0.0428
COCCOC(=O)N1C(=O)[C@@]2(c3cc(C#Cc4ccc(OC)cc4)ccc31)[C@H](C(=O)NC[C@H](O)c1ccccc1)[C@H]1C(=O)O[C@H](c3ccccc3)[C@H](c3ccccc3)N1[C@@H]2c1ccc(O)cc1,-0.179,0.504,0.0086,0.589,1.37,0.566,1.23,0.427 (inactive),0.57,0.012,1.54,0.254 (inactive),1.06 (inactive),1.08 (inactive),2.49,0.394 (inactive),-0.0159,0.793,1.05,0.268
